Source: PubChem BioAssay
HT1080 IDH1KD tx – toxicity to HT-1080 IDH1 knockdown cells (counter line); HT-1080 IDH1 knockdown viability, ATP luminescence, 48 h; Potency, µM (highest dose often 46.1 µM), inactives show at the top dose activity, negative = toxicity, actives largely listed as cytotoxic; 360,000 compounds, 2% hits;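 note: potency is the fitted concentration of half-maximal effect; 0% = DMSO wells and -100% = cell-free medium wells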
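IDH1KD HT-1080 cells, 750/well, RPMI + 5% FBS; compound pinned after 2 h settling; 48 h, 37 °C; CellTiter-Glo luminescence; % activity normalised to DMSO and no-cell wells; curves fitted, classed by r2 and efficacy.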
TDP1 cell CPT – DT40-hTDP1 cell growth loss with CPT; 420,000 compounds, 12% hits; chicken DT40 Tdp1-/-;hTDP1 cells + 20 nM CPT, ATP luminescence, 48 h; AID 686979; Potency, µM (top dose mostly 46.2 µM), for the others: at the highest dose activity change, negative = growth inhibition, most hits filed as inhibitors; note: potency is the fitted concentration of half-maximal effect; nearly all actives have a fitted effect of over 55% in size
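Cell growth measured by CellTiter-Glo luminescence after a minimum 48 h, 37 C compound exposure with 20 nM CPT in Tdp1-knockout DT40 cells stably expressing hTDP1, seeded 400/well; qHTS titration format.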
IL-1B inflam inh – inhibitors of inflammasome signaling (IL-1 beta secretion); THP-1 LPS/ATP IL-1B secretion, AlphaLISA, 16 h; hits give low values; activity change, % at 57.5 µM; 360,000 compounds, 4.7% hits; in the data active = activity change below about -50%; inconclusive = mostly about -30% to -49%
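THP-1 cells pretreated 1 hr with compounds (up to 57.5 uM final), then stimulated with LPS (250 ng/mL final) plus ATP (1.25 mM final); secreted IL-1B measured by AlphaLISA after 16 hr, decreased signal indicating inhibition.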
HT1080NT lethal – kills 2HG-producing HT-1080-NT fibrosarcoma cells. HT-1080-NT fibrosarcoma viability, CellTiter-Glo ATP luminescence, 48 h. Potency, µM (highest dose often 46.1 µM), for inactives: at the top dose activity, negative = less viability, usual class: cytotoxic. 360,000 compounds, 1.6% hits;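 note: NT is the 2HG producing partner of a matched IDH1 knockdown line; potency is the fitted concentration of half-maximal effect; 0% = DMSO-treated cells and -100% = media-only wells without cells; nearly all actives have a fitted effect of over 55% in size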
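Toxicity toward the 2HG-producing NT line was scored as %Activity, normalised to DMSO and no-cell wells, from CellTiter-Glo luminescence after 48 hours' treatment.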
DT40 TDP1 no CPT – qHTS for Inhibitors of human tyrosyl-DNA phosphodiesterase 1 (TDP1): qHTS in cells in absence of CPT; DT40 Tdp1-/- hTDP1 cells, no CPT, ATP luminescence, 48 h; Potency, µM (top dose mostly 46.2 µM), inactives show at the top dose activity change, negative = growth inhibition, hits mostly inhibitors; 420,000 compounds, 15% hits; note: potency is the fitted concentration of half-maximal effect; nearly all actives have a fitted effect of over 55% in size
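Growth of hTDP1-complemented DT40 Tdp1-knockout cells is measured by ATP luminescence after at least 48 hr compound exposure at 37 °C, with DMSO substituting for the 20 nM CPT used in the parallel screen.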
ELG1 repair inh – ELG1-dependent DNA repair inhibition | HEK293T ELG1-luciferase reporter, luminescence, 16 h; DNA damage induced by 5-fluorouridine | AID 504467 | 330,000 compounds, 2.3% hits | Potency, µM (series often up to 46.1 µM), for inactives: at the top dose activity change, negative = inhibition, most hits filed as inhibitors; note: potency is the fitted concentration of half-maximal effect; nearly all actives have a fitted effect of over 55% in size
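Cells (2,000 per well) received 5-fluorouridine plus test compound or DMSO and were incubated 16 hr at 37 °C, 5% CO2. Luciferase activity was read by luminescence 30 min after ONE-Glo addition; signal suppression marked inhibition of damage-induced ELG1 function.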
Numbers without * were called inactive; ? = inconclusive; · = no result given; [ ] = remark or other dose. Hits are enriched below; roughly 19% of the tested compounds scored in any of these assays. Unless noted, calls come from the whole dose curve; as a rule, active = well fitted curve in the direction sought with a large enough effect; inconclusive = small, poorly fitted or top-dose-only effect, or another doubt; inactive = no such curve, though single readings can be large; an effect the other way counts as inactive or inconclusive. Unless noted, % is set by controls: 0 for no effect and ±100 for the full control effect.

SMILES	HT1080 IDH1KD tx	TDP1 cell CPT	IL-1B inflam inh	HT1080NT lethal	DT40 TDP1 no CPT	ELG1 repair inh
O=C(CNC1CCCCC1)NN=C(c1ccccc1)c1ccccc1	-6.3%	?	-63.8*	-1.4%	?	-1.4%
Cc1nc(N)nc(N)c1-c1ccc(Cl)c(Cl)c1	0.581µM*	0.259µM*	-10.9	?	0.164µM*	·
CN1CCN(Cc2nc3ccccc3c(=O)n2Cc2nc(-c3ccc4ccccc4c3)cs2)CC1	3.66µM*	4.61µM*	-95.4*	5.8µM*	2.31µM*	13µM*
Cc1nn(Cc2ccccc2)c(C)c1NC(=O)c1noc2c1CCc1ccccc1-2	-16.1%	?	-2.4	0.7%	?	?
CC(C)CCn1c(Sc2nc3ccccc3s2)nc2c1c(=O)[nH]c(=O)n2C	-11.1%	?	-16.2	-19.9%	16.4µM*	?
CC(=O)N1N=C(c2ccc(C(C)(C)C)cc2)OC1(C)C	-18.5%	14.6µM*	0.0	-17.7%	10.3µM*	15.6%
O=C(NCCCN1CCCC1=O)C1CCN(S(=O)(=O)c2cc(C(F)(F)F)ccc2Cl)CC1	0.5%	14.6µM*	-6.9	6.2%[9.24 µM]	?	10.1%
COc1ccccc1CNC(=O)C(=O)NCC(c1cccnc1)N1CCN(c2ccc(F)cc2)CC1 (stereo not given)	·	11.6µM*	·	·	13µM*	·
C1=C(C(c2nnnn2C2CCCCC2)N2CCCCC2)COc2ccccc21 (stereo not given)	-2.2%	?	31.8	12.9%	16.4µM*	9.9%
Cc1ccc(C)c(NC(=O)Cn2cc(S(=O)(=O)c3ccc(F)cc3)c(=O)c3cc(F)ccc32)c1	·	4.9%	·	·	-7.6%	·
CCCCCNc1nc(NCCCO)c(C#N)c2c1CN(C)CC2	-0.3%	?	-8.7	-12.3%	?	-21.2%
CCCCNC(=O)CSc1nc2cc3c(cc2c(=O)n1Cc1ccco1)OCO3	-8.5%	18.4µM*	9.3	11.7%	16.4µM*	?
C[C@H]1C=C(C(=O)N2CCN(Cc3ccc4c(c3)OCO4)CC2)O[C@@H](OCc2ccc(CO)cc2)C1	-3.9%	-0.2%	-23.2	-1.7%	-25.0%	?
O=C(COc1ccccc1Cl)NCCNC(=O)c1cnccn1	13.2%	6.1%	0.4	14.7%	8.8%	-3.0%
O=[N+]([O-])c1ccc2c(c1)c(-c1ccccc1)nc1nncn12	-16.0%	3.2%	6.3	-0.2%	7.31µM*	3.3%
Cc1nc(SCc2nc3c(O)cccc3[nH]2)c2oc3ccccc3c2n1	·	·	·	·	·	-17.8%
COc1ccc(OC)c(NC(=O)C2(C)CCN2C(=O)C(C)(C)c2ccccc2)c1 (stereo not given)	6.1%	?	-2.6	12.3%	?	·
COc1ccc(Cl)cc1NC(=O)CCc1c(C)nc2c(c1C)c(=O)n(C)c(=O)n2C	·	2.0%	·	·	-13.0%	·
Cc1c(Cl)cccc1NC(=S)Nc1ccc(S(=O)(=O)Nc2ncccn2)cc1	-1.8%	-16.6%	-5.0	10.4%	-13.1%	9.2%
COc1cc(C(=O)NCCOc2ccccc2)cc(OC)c1OC	2.0%	26.9%	-14.6	15.6%	-8.5%	3.3%
Cc1ccc(Cn2c(SCC(=O)NCc3ccc(Cl)cc3)nc3ccsc3c2=O)cc1	·	?	·	·	-3.0%	·
CCOc1cc(C(N)=O)cc(Cl)c1OCc1ccccc1	-3.2%	-23.0%	24.2	-6.6%	0.2%	-1.5%
CCOC(=O)N1CCc2c(sc3c2c(=O)n(CCc2ccccc2)c(=O)n3CC(=O)Nc2ccc(C)cc2)C1	·	9.2µM*	·	·	7.31µM*	·
CCOC(=O)c1ccc(NC(=O)C2=C(C)C(=O)OC23CCN(C(C)C)CC3)cc1	·	?	·	·	2.5%	·
